# From PubChem BioAssay (NCI)
# The panel holds about 79,000 compounds, 15% with a hit somewhere; the sample as a whole holds those more often. Values without a mark were called inactive. The source made the active and inactive calls. Cut-off read from the data, not from the text of the source: active = growth inhibition above about 70%; inactive = the rest.
# Experiments:
# [1] = NCI Yeast Anticancer Drug Screen. Data for the rad50 strain (AID 155);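 note: 0% = growth of vehicle-only cultures of the same strain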; settings: S. cerevisiae rad50 strain growth inhibition; at 50.0 µM; active compounds read high
# In short: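 Cells are treated with compound, grown, and their growth is then scored against vehicle-only cultures of the same repair-deficient yeast strain.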
# [2] = NCI Yeast Anticancer Drug Screen. Data for the mec2-1 strain (AID 157); settings: S. cerevisiae mec2-1 strain, at 50.0 µM, active compounds read high
# In short: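 Strain: mec2-1 (DNA repair/cell cycle alteration). Compound exposure, then growth measured; inhibition expressed relative to vehicle.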
# [3] = NCI Yeast Anticancer Drug Screen. Data for the sgs1 mgt1 strain (AID 161);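 note: 0% = growth of cultures given vehicle only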; settings: S. cerevisiae sgs1 mgt1 strain, at 50.0 µM, active compounds read high
# In short: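 Genetically altered yeast, compound exposure, growth inhibition relative to vehicle.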
# [4] = NCI Yeast Anticancer Drug Screen. Data for the cln2 rad14 strain (AID 165);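 note: 0% = growth equal to vehicle treated cultures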; settings: S. cerevisiae cln2 rad14 strain, at 50.0 µM, active compounds read high
# In short: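 Compounds are applied to the cln2 rad14 yeast strain, and growth is then compared with that of vehicle-treated cultures to give inhibition.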
# [5] = NCI Yeast Anticancer Drug Screen. Data for the bub3 strain (AID 167); settings: S. cerevisiae bub3 mutant strain, at 50.0 µM, active compounds read high
# In short: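 Part of a panel of yeast mutants defective in DNA damage repair or cell cycle regulation. Each strain is grown with compound, and inhibition is calculated relative to solvent-treated cultures.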
# [6] = NCI Yeast Anticancer Drug Screen. Data for the mlh1 rad18 strain (AID 175); settings: S. cerevisiae mlh1 rad18 strain growth inhibition; at 50.0 µM; active compounds read high
# In short: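 Read-out is yeast growth inhibition, calculated against vehicle-only controls. The compound was applied to a strain engineered with DNA damage repair alterations.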
Structure (SMILES),growth inhibition [1],growth inhibition [2],growth inhibition [3],growth inhibition [4],growth inhibition [5],growth inhibition [6]
CSc1cc(/C=C/c2ccccc2)ccc1[N+](=O)[O-],1.65%,0.95%,4.95%,15%,14.3%,4.45%
O=C(O)C(C(C(=O)O)P(=O)(O)O)P(=O)(O)O (stereo unspecified),-17.9%,-30.8%,-50.6%,-38.8%,-12.2%,-62.3%
CNCSc1ccccc1,-6.6%,-19.9%,-1.75%,-11.6%,-30.1%,-1.45%
CC/C(C)=N\NC(=O)CC(=O)N/N=C(/C)CC,-8.35%,1.45%,-7%,-61.6%,-4%,-17.1%
O=C(CCCC(=O)N/N=C/c1cccc([N+](=O)[O-])c1)N/N=C\c1cccc([N+](=O)[O-])c1,26.6%,21.9%,5.1%,26.8%,2.45%,26.1%
CC1=CC(=O)c2c(C=O)c(O)c(O)c(C(C)C)c2C1=O,91% (active),93.4% (active),91.8% (active),91.1% (active),91.2% (active),90.8% (active)
Cc1ccc2nc(Nc3ccc(Cl)cc3)cc(C(O)C3CCCCN3)c2c1 (stereo unspecified),99.5% (active),99.8% (active),99.7% (active),99.2% (active),88.8% (active),99.5% (active)
CCCCCCCCCCCCCCCCS(=O)(=O)N/N=C(/C)N(C)c1ccc(OC)cc1,-15.4%,-32.4%,-6.1%,-10.4%,-15.4%,-7.15%
COCCCNc1ccc([N+](=O)[O-])cn1,-21.4%,-40.6%,-20.4%,2.2%,-13%,-14.4%
C(=N\N1CCN(/N=C/c2cccc3ccccc23)CC1)/c1cccc2ccccc12,16.2%,6.85%,19%,18.5%,-0.65%,3.4%
O=C1NC(=O)C2(CCCCCC2)N1,-23.9%,-23.9%,10.1%,-0.65%,-4.1%,-26.7%
Cc1cc(C)c(C)c(CC(C)(CI)CI)c1C,20.3%,-13.2%,-4.7%,0.65%,-8.05%,-3.6%
CCOC(=O)NC(Nc1ccc(S(=O)(=O)Nc2ncccn2)cc1)(C(=O)OCC)C(F)(F)F (stereo unspecified),-0.55%,-19.4%,10.9%,32.1%,16.9%,2.2%
COc1ccc(S(=O)(=O)O)cc1NC(=O)CC(=O)c1cccc([N+](=O)[O-])c1,-5.5%,-18%,9.2%,9.05%,-12%,-15.9%
COc1cc(/C=C2/C(=O)N(C(=O)c3ccccc3O)N=C2C)ccc1O,-6.55%,-10.3%,-9.4%,9.75%,1.65%,-13.9%
O=C(/C(=C/c1ccccc1)c1ccc(Cl)cc1)c1ccccc1,12.6%,13.9%,13.7%,-15.1%,5.9%,-4%
CCCCCCCCCCCCCCCC(=O)N(CCCC)CCCC,3.55%,5.7%,-4.05%,11.9%,3.4%,8.85%
Cc1ccc(S(=O)(=O)NNC(=O)Nc2cccc(C(F)(F)F)c2)cc1,24.4%,-18%,18.1%,-2.15%,-0.3%,54.7%
O=C(Oc1ccn(C2OC(CO)C(O)C2O)c(=O)c1)C12CC3CC(CC(C3)C1)C2 (stereo unspecified),36.1%,11.6%,25.2%,25.4%,0.95%,36.2%
CCCC(O)C(C)C(O)CC (stereo unspecified),-9.85%,-30.4%,-22.2%,-3.45%,1.4%,-1.45%
CC(C)(C)C(=O)C(C#N)C(=O)C(C)(C)C,8.75%,-19.9%,-7.45%,16.1%,-19.9%,-14.2%

Structure (SMILES),growth inhibition [1],growth inhibition [2],growth inhibition [3],growth inhibition [4],growth inhibition [5],growth inhibition [6]
OC1C=CC2CCC1C2 (stereo unspecified),-4.85%,7.15%,-16.4%,6%,10.8%,5.2%
COCn1cnc2c(ccn2C2OC(CO)C(O)C2O)c1=O (stereo unspecified),-25.4%,0%,-8.9%,-2.1%,4%,4.55%
CCN(CC)C(C)(C)C(=O)/C=C/c1ccc(OC)cc1,-11.6%,-15.2%,-33.3%,12.7%,9.65%,-18.4%
CCNc1nc(Cl)nc(C(Cl)(Cl)Cl)c1Cl (tested in a mixture with another compound),96.6% (active),95.1% (active),97.8% (active),74.6% (active),71% (active),95.5% (active)
CCCCCCCC/C=C\CCCCCCCC(=O)N1CCN(C(=O)CCCCCCC/C=C/CCCCCCCC)C1,20.4%,-13.3%,4.05%,16.4%,0.15%,-8.35%
CCOC(=O)c1c(C)c2c(n1C)CCC(C(=O)OCC)C2=O (stereo unspecified),-3.15%,9.4%,10.3%,11.4%,4.6%,0.45%
O=C(Nc1ccc(Br)cc1)Oc1ccc(-c2ccccc2)cc1,28.9%,9.15%,4.6%,18.1%,41.8%,18.4%
CS(=O)c1ccc(C(F)(F)F)cc1C(=O)O (stereo unspecified),-3.3%,9.95%,9.7%,-24.4%,-20.5%,9.85%
O=C1c2ccccc2C(=O)N1CCNc1ccccc1[N+](=O)[O-],-9.25%,-12.2%,7%,-22.9%,6.5%,-19.2%
OC1(c2ccc(F)cc2)CCNCC1,21.5%,-7.55%,33.9%,20.4%,19%,7.2%
O=C1c2ccccc2N(Cc2cccc(F)c2)C2=NCCCC12 (stereo unspecified),-4.2%,-39%,14.2%,0.35%,8.3%,0.35%
CS(=O)(=O)OCC1CCCCCCCCCCC12SCCCS2 (stereo unspecified),-30.9%,-22.7%,-3.25%,20.4%,-23.6%,-45.9%
CC(=O)Nc1cc2c(cc1Cl)-c1ccc(Br)cc1C2,6.35%,-12.8%,-2.25%,-23.4%,0.85%,-19.7%
CCCC(C)c1ccc(C(=O)O)cc1 (stereo unspecified),10.2%,-10.7%,4.45%,11.2%,-18.1%,20.9%
CN1CCC(O)(C(C)(C)C)CC1,-5.05%,-5.15%,3.65%,10.9%,-3.7%,-68.9%
COC1=NN2C(OC)(c3ccccc3)c3c(-c4ccccc4)sc(-c4ccccc4)c3C2(c2ccccc2)S1 (stereo unspecified),29.4%,2.1%,5.15%,37.6%,1.9%,5.5%
Cc1cc(C)c(/C=N/NC(=O)NN)c(C)c1,-16.7%,-7.15%,-12.2%,-2.1%,2.8%,-4.6%
CCOC(CN(CC)CC)OCC,-6.75%,-27.6%,-5.15%,7.2%,-21.8%,2.15%
COc1ccc(/C=C/Cc2cc3c(cc2OC(C)=O)OCO3)cc1,11.8%,0.4%,26.1%,-8.4%,33%,12.4%
Cc1ccc2c(c1)[n+]([O-])c1c3ccccc3[nH]c1[n+]2[O-],63.2%,23%,22.9%,25.7%,15.2%,26.4%
